For this assay, the system named is VDR homodimer (NR concentration 270 nM). Kind of assay: PBM binding z-score (relative to random genomic background probes); higher = stronger binding; sequences stand for … in GC…GCGATTGACAGCGTAGAATGAAGG
Summed up: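 Each nuclear receptor dimer, without ligand, was incubated for 1 h on custom Agilent 4×180K protein-binding microarrays. Binding was detected with antibodies against each partner (one per run), and scanned fluorescence was regression-normalized. The binding z-scores are referenced to random human genomic background probes.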
For GATACAGGGTCAGCTAGAGTCCAGAGTATGGAAA, the PBM binding z-score is 1.58.

Regarding AGGATGAGGTTAAGATCAGGGAAACAGAATACAT, the PBM binding z-score came out at 1.08.

In turn, CCGAGTAGGTTATGGGGCATTCGGGCAACGGTGA came in with a PBM binding z-score of -0.175. For TCATAAAGGTAAACAGGTGAAAGTCCGTAAGTTA, the PBM binding z-score came to 0.647.

Turning to ACAGACAGGGGAGTGAAGGTAACTCAGCTGGACG, the PBM binding z-score is -0.467. The same measure for CATACAGGGTCAGCTAGGCGAGAGTAGGGACGGC: 0.943; for GCGACTGGGGCAAATCAGGTTACCATAAGGTTGG: -0.198; for ACTAGCAGGCCAAGTTTGGTTCACTCAAACAAAG: 0.338.

CCTAGTTTGTCAAGGTCACACACGCTATAGGTAC yielded a PBM binding z-score of 4.93. The same measure for CCTACTGGGCCAAAAGTCATTGATTCCAATGCTC: -0.212; for TCTAGTTGGGCAAAGGTCACACACTCGAAATGCG: 2.26; for TCTCGGAGGACACGAAGCTCAGAGCTTTCCAGAG: -0.5. For ATCTCTAGGTAACCAAGTTCAATGAATGCCGAAC, the PBM binding z-score came out at 3.84. The same measure for ACTATTAGTTGACTTAGTGCAACCGATACGACGC: 0.241. The sequence CTCGACAGGTCGTGCTCAGGTGAGTATACCAAAC gave a PBM binding z-score of 0.293.

Consider TCTTGTAAATCAGCAGGTTAAGAAAGCTGGCCAA, for which the PBM binding z-score is -0.269. The same measure for CCGACTGGGGCAGAAAGGTTAACATACCATCCGG: -0.0953; for CCTACTGGGCCATTCAGAGGTCTTTGATCATATG: -0.313. Sequence CCTCGGAGGACCACAGGAGGTCAGAGCTGCCAGA showed a PBM binding z-score of 0.746. The same measure for ATCTCTAGGTAAAGAGAGTTCAGTGAATGCAAAT: 3.67. The same measure for TCTTGGAGATCAACAGGAGGTTAAGAAAGATCGA: -0.283. As to CCTCGGAGGAAAGAAGGTCAGAGCTGTCCGCTTT, the PBM binding z-score stood at 0.00914. The same measure for CCTCGGAGGACATAAGGTCAGAGCTGTCCGCTTT: 1.01; for CGTCAAAGTTCAAGGTAAGGTAACAGAAAGCAGC: 2.9. The sequence TTACCAAGGTGAAGGTCGTTGTTCCCTCTGTAGA returned a PBM binding z-score of 1.11. The same measure for CAGCCTAGGTCAGGGCCAGTTTAGGAGGAACGTT: -0.142; for ATGTCTAGGTAACAAGTTCAGTGAAAGAGAGGAC: 2.23; for GGAACGAGGGAATTCGAGTTGATAGCATGGCGAT: -0.525. The same measure for CCTCGGAGGACAACAGGCGGTCAGAGCTGCCAGA: -0.0839.

Regarding CCTCGCAGGACAGAAGGTCAGAGCTGTCCGCTTT, the PBM binding z-score is 0.0556. The same measure for GCTATTAGTTGAAAGGGCAAGCGAATGATTCTCG: 0.401; for CCTAGCAGGCCAGGGTCACTCAAGCATTTCGCTT: 1.25; for CGTCCTAGGTCAATGCTAGGTCAGTGAAAGCATT: 0.909. The same measure for CCTACAGGGTCAGCTAGGCCAGAGTAGGGACGGC: 0.899; for TGAATGAGGTTATAAGATCATGGAACGTTGCAAA: 0.42; for CCTTACGGGTCAAGGTTATAGCACGGGTGGTACG: 1.46. The same measure for ACAGACATGTGAGTGAAGGTAACTCAGCTGGACG: -0.512; for TCTTGTAGATCAACAGGAAGTTAAGAAAGATCGA: -0.551.

For the sequence TCACGGAGGACACGAAGGTCAGAGCTTTCCAGAG, the PBM binding z-score was 1.42. On to GCTAGTTGGTCAGTAAAAGGTTACACACCGGTCG, for which the PBM binding z-score was 0.234.

These data come from the supplement of paper PMC6555819.
